Experimental findings from PubChem BioAssay are described below.

Molecules are shown by their SMILES. For some assays here: Measured potencies and affinities stand elsewhere. Activity calls are given as the source filed them.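 The calls were made as follows, unless noted: active = fitted half-maximal concentration within 10 nM to 100 µM, steepness 0.5 to 2, significant signal drop, low assay interference; inactive = the rest.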

The target of assay [1] is Cell division control protein 42 homolog (Homo sapiens) (UniProt P60953). Nature of the assay: activated mutant Cdc42 GTP-binding inhibitors, dose response, biochemical, multiplex bead flow cytometry, Bodipy-FL-GTP (AID 1333;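 active = fitted half-maximal concentration within the tested dose range, moderate curve steepness, a statistically real signal drop, and little compound fluorescence or tag-binding interference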). Background: In flow cytometry, cells or beads pass a laser one at a time.
Chain of Cell division control protein 42 homolog (Homo sapiens) (P60953 whole entry, looked up): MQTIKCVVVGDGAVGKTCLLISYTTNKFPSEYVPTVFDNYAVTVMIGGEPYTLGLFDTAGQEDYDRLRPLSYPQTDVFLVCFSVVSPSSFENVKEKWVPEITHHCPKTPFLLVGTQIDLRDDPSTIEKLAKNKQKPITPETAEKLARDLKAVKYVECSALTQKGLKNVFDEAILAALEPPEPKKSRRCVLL
The target is the same in assay [2]. Nature of the assay: wildtype Cdc42 GTP-binding inhibitors, dose response, biochemical, multiplex bead flow cytometry, Bodipy-FL-GTP (AID 1334;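 active = fitted half-maximal concentration within the tested range, moderate curve steepness, significant signal drop, and little compound fluorescence or bead-linkage interference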). As to conditions: bead-based flow cytometry, Bodipy-FL-GTP binding to GST-Cdc42; at 100 µM (top of the series) unless noted.
Assay [3] addresses GTPase HRas (Homo sapiens) (UniProt P01112). Nature of the assay: inhibitors of GTP binding to wildtype Ras, dose response, biochemical, multiplex bead flow cytometry (AID 1335). As to conditions: bead-based flow cytometry, Bodipy-GTP binding to GST-Ras; at 100 µM (top of the series) unless noted.
In assay [4] the test system is Ras-related protein Rab-7a (dog), GTP binding. The assay can be described thus: Rab7 GTP binding inhibitors, potency, dose response, biochemical, wildtype, multiplex bead flow cytometry (AID 1336; call rule not given here).
The target in assay [5] is Ras-related C3 botulinum toxin substrate 1 (Homo sapiens) (UniProt P63000). The assay can be described thus: wildtype Rac1 GTP binding inhibitors, dose response, biochemical, multiplex bead flow cytometry (AID 1340;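 active = dose curve with midpoint inside tested range, moderate steepness, plateau gap beyond fit error, low compound glow and bead-link interference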). As to conditions: GST-Rac1 beads, Bodipy-FL-GTP binding; at 100 µM (top of the series) unless noted.
Assay [6] has as its target GTPase HRas (Homo sapiens) (UniProt P01112). Nature of the assay: activated Ras mutant GTP binding inhibitors, dose response, biochemical, multiplex bead flow cytometry (AID 1341;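 active = dose-response curve with midpoint inside the tested range, moderate steepness, significant amplitude and little compound fluorescence or bead-attachment interference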;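 also: GST-tagged constitutively activated Ras mutant immobilized on beads and multiplexed with other GTPases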).

Chain of GTPase HRas (Homo sapiens) (P01112 whole entry, looked up): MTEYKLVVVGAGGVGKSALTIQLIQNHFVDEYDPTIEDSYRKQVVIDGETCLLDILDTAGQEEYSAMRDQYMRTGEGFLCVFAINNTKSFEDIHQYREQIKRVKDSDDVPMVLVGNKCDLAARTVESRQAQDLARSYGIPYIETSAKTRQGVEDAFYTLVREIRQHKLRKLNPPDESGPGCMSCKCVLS

`O=S1(=O)N=C(N=Nc2c(O)[nH]c3ccccc23)c2ccccc21`: the result in assay [1], in assay [4] and in assay [6] was inactive. The fluorescence, percent of control (lower = inhibition) in assay [2] was 27.7%. In assay [3], this compound displayed a GTP binding, percent of control of 62.5%. In assay [5], the GTP binding signal, raw median fluorescence (lower = inhibition) (MCF (arbitrary fluorescence units)) was 129.
As to `Cc1nc2ncccn2c1-c1csc(Nc2ccccc2)n1`, the compound was classed as inactive in assay [1], in assay [4] and in assay [6]. In addition, the fluorescence, percent of control (lower = inhibition) in assay [2] came out at 26.5%. This compound also yielded a GTP binding, percent of control in assay [3] of 40.8%. The compound also gave a GTP binding signal, raw median fluorescence (lower = inhibition) (MCF (arbitrary fluorescence units)) in assay [5] of 105.
Consider `CC(C)Cc1csc(NC(=O)c2ccccc2Cl)c1C(=O)O`, for which the compound was classed as inactive in assay [1] and in assay [4]. The fluorescence, percent of control (lower = inhibition) in assay [2] came to 29.8%. In assay [3], this compound came in with a GTP binding, percent of control of 74.3%. Further, the GTP binding signal, raw median fluorescence (lower = inhibition) (MCF (arbitrary fluorescence units)) in assay [5] stood at 214.
For `Cc1ccc(CSc2ncccc2C(=O)O)cc1`, the outcome in assay [1], in assay [4] and in assay [6] was inactive. Moreover, the fluorescence, percent of control (lower = inhibition) in assay [2] came out at 67.9%. In assay [3], this compound yielded a GTP binding, percent of control of 199%. The compound also had a GTP binding signal, raw median fluorescence (lower = inhibition) (MCF (arbitrary fluorescence units)) in assay [5] of 284.
As for `O=C(O)c1ccccc1NCc1ccc(Cl)cc1`, the compound was classed as inactive in assay [1], in assay [4] and in assay [6]. In assay [2], the fluorescence, percent of control (lower = inhibition) was 79.2%. The compound further yielded a GTP binding, percent of control in assay [3] of 95.6%. Also, in assay [5], the GTP binding signal, raw median fluorescence (lower = inhibition) (MCF (arbitrary fluorescence units)) stood at 50.2.
For the compound `Cc1cc(C)n(C(=O)CNC(=O)c2ccc3c(c2)OCCO3)n1`, the call in assay [1], in assay [4] and in assay [6] was inactive. Further, the fluorescence, percent of control (lower = inhibition) in assay [2] worked out at 53.2%. In assay [3], this compound displayed a GTP binding, percent of control of 61.7%. In assay [5], this compound returned a GTP binding signal, raw median fluorescence (lower = inhibition) (MCF (arbitrary fluorescence units)) of 200.
For `COc1cccc(CNCc2ccc(C(=O)O)s2)c1`, the result in assay [1], in assay [4] and in assay [6] was inactive. Further, the fluorescence, percent of control (lower = inhibition) in assay [2] amounted to 61.9%. This compound gave a GTP binding, percent of control in assay [3] of 84.8%. The GTP binding signal, raw median fluorescence (lower = inhibition) (MCF (arbitrary fluorescence units)) in assay [5] is 32.9.
With `NC(=S)Nc1cccc2cc3ccccc3cc12`, the compound was called inactive in assay [1], in assay [4] and in assay [6]. The fluorescence, percent of control (lower = inhibition) in assay [2] came out at 75.3%. The GTP binding, percent of control in assay [3] is 120%. This compound also returned a GTP binding signal, raw median fluorescence (lower = inhibition) (MCF (arbitrary fluorescence units)) in assay [5] of 137.
In the case of `CCOc1ccc(Cn2c3ccc(OC)cc3c3nc4ccccc4nc32)cc1`, the compound was classed as inactive in assay [1], in assay [4] and in assay [6]. Also, in assay [2], the fluorescence, percent of control (lower = inhibition) is 114% [at 33.3 µM]. This compound also came in with a GTP binding, percent of control in assay [3] of 127% [at 33.3 µM]. Moreover, the GTP binding signal, raw median fluorescence (lower = inhibition) (MCF (arbitrary fluorescence units)) in assay [5] was 242.
In the case of `Nc1[nH]c(=S)nc2nc(-c3ccccc3)c(-c3ccccc3)nc12`, the outcome in assay [1], in assay [4] and in assay [6] was inactive. Also, the fluorescence, percent of control (lower = inhibition) in assay [2] amounted to 33.9%. The compound further showed a GTP binding, percent of control in assay [3] of 81.4%. Further, the GTP binding signal, raw median fluorescence (lower = inhibition) (MCF (arbitrary fluorescence units)) in assay [5] came out at 198.
In the case of `O=S(=O)(Nc1ncn[nH]1)c1ccc2ccccc2c1`, the compound was called inactive in assay [1], in assay [4] and in assay [6]. The fluorescence, percent of control (lower = inhibition) in assay [2] amounted to 62.3%. Also, the GTP binding, percent of control in assay [3] was 70.5%. The GTP binding signal, raw median fluorescence (lower = inhibition) (MCF (arbitrary fluorescence units)) in assay [5] is 224.
As for `NS(=O)(=O)c1ccc(-c2ccc(/C=C3\C(=O)Nc4cc(Cl)ccc43)o2)cc1`, the call in assay [1], in assay [4] and in assay [6] was inactive. For the same compound, in assay [2], the fluorescence, percent of control (lower = inhibition) turned out to be 38%. The same compound had a GTP binding, percent of control in assay [3] of 78.4%. In addition, in assay [5], the GTP binding signal, raw median fluorescence (lower = inhibition) (MCF (arbitrary fluorescence units)) amounted to 152.
On to `CCc1ccc(OCc2ccc(C(=O)O)o2)cc1`, for which the result in assay [1], in assay [4] and in assay [6] was inactive. The fluorescence, percent of control (lower = inhibition) in assay [2] was 60.7%. The GTP binding, percent of control in assay [3] stood at 90.3%. Besides, the GTP binding signal, raw median fluorescence (lower = inhibition) (MCF (arbitrary fluorescence units)) in assay [5] was determined as 35.2.
Take `O=C(O)c1ccccc1SCc1ccc2c(c1)OCO2`: the call in assay [1], in assay [4] and in assay [6] was inactive. For the same compound, the fluorescence, percent of control (lower = inhibition) in assay [2] worked out at 71%. Further, the GTP binding, percent of control in assay [3] was determined as 79.2%. This compound returned a GTP binding signal, raw median fluorescence (lower = inhibition) (MCF (arbitrary fluorescence units)) in assay [5] of 0.
Take `O=C(CSc1ccc2nnc(-c3ccncc3)n2n1)Nc1nccs1`: the result in assay [1], in assay [4] and in assay [6] was inactive. The fluorescence, percent of control (lower = inhibition) in assay [2] was found to be 30.7%. In assay [3], this compound yielded a GTP binding, percent of control of 69.4%. This compound also gave a GTP binding signal, raw median fluorescence (lower = inhibition) (MCF (arbitrary fluorescence units)) in assay [5] of 174.
